HTR5A inv ag: HTR5A inverse agonism, opioid heterodimer counter-screen. P47898. HTR5A cell line, luminescence. inhibition, % at 9.3 µM. 340,000 compounds, 0.083% hits; in the data active means inhibition mostly above about 23%, no sharp cut-off; inactive means mostly below about 18%;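 further: 0% = cells with DMSO and 100% = no-cell wells with DMSO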
Target sequence (P47898 whole entry, looked up): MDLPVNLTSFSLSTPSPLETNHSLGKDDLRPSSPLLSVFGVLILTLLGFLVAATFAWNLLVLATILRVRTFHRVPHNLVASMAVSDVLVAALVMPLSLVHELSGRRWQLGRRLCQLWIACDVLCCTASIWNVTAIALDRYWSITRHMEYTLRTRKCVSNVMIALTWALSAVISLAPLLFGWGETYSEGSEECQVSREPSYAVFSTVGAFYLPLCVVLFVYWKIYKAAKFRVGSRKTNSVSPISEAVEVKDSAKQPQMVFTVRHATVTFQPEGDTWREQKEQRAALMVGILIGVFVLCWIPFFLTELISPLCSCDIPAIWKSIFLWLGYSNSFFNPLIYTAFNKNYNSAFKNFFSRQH
MOR-DOR ag-1: OPRM1-OPRD1 heterodimerization agonism; cells, luminescence; activation, % at 9.3 µM; P35372+P41143; 340,000 compounds, 0.3% hits; in the data active means activation above about 18%;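 further: 0% = vehicle-treated cells and 100% = reference agonist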
HTR5A ag: HTR5A agonism, opioid heterodimer counter-screen; HTR5A agonist assay, luminescence, cell-based; activation, % at 9.3 µM; 340,000 compounds, 0.61% hits; AID 504692; in the data active means activation mostly above about 9.5%, no sharp cut-off; inactive means mostly below about 7.6%;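 further: 0% = cells with vehicle only and 100% = reference agonist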
MOR-DOR inv ag-1: inverse agonist of human OPRM1-OPRD1 heterodimerization; P35372+P41143; inhibition, % at 9.3 µM; 340,000 compounds, 0.21% hits; cell-based MOR-DOR heterodimer luminescence, inverse agonism; in the data active means inhibition above about 22%, passing the limit was not always enough;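 further: 0% = cells with DMSO and 100% = wells without cells with DMSO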
MOR-DOR inv ag-2: inverse agonist of OPRM1-OPRD1 heterodimerization in HTR5A counter-screen; shares compounds with HTR5A inv ag; inhibition, % at 9.3 µM; 190 tested, under 10 active; U2OS counter-screen cells, complementation luminescence;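 further: 0% = cells with DMSO and 100% = wells without cells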
HTR5A inv confrm: confirmation of human HTR5A inverse agonists; shares compounds with HTR5A inv ag; HTR5A-expressing cells, inverse agonism, luminescence; 190 tested, under 10 active; inhibition, % at 9.3 µM;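 further: 0% = cells with DMSO and 100% = no cells with DMSO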
MOR-DOR ag-2: counter-screen for HTR5A agonists: OPRM1-OPRD1 heterodimerization agonism; activation, % at 9.3 µM; shares compounds with HTR5A ag; U2OS counter-screen cells, complementation luminescence, 3 h; 800 compounds, 13% hits; in the data active means activation above about 18%
HTR5A ag confirm: confirmation of human HTR5A agonists. shares compounds with HTR5A ag. HTR5A agonist cell assay, luminescence. activation, % at 9.3 µM. 800 compounds, 17% hits; in the data active means activation above about 17%;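 further: 0% = cells with vehicle only and 100% = full reference agonist response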
Numbers without * were called inactive; i = inactive; . = no result given. Only some compounds are listed: those with a hit (about 1.1% of all), similar ones and a draw of the others. Unless noted, how the calls were made is not given here.

SMILES	HTR5A inv ag	MOR-DOR ag-1	HTR5A ag	MOR-DOR inv ag-1	MOR-DOR ag-2	HTR5A ag confirm	others
COc1ccc(C(C)(C)C)cc1NC(=O)c1ccc2ncsc2c1	-8	2	16*	-14	13	7
CC(C)CC1Nc2ncnc(N3CCN(c4ccccn4)CC3)c2N(Cc2ccc(Cl)cc2)C1=O (stereo not given)	40*	3	3	-16	.	.	MOR-DOR inv ag-2=-27;HTR5A inv confrm=13
C=C(C)Cn1c(SCC#N)nc2ccccc2c1=O	-3	-4	-1	17	.	.
O=C(NCCc1ccc(Cl)cc1)C1CCC(=O)N1Cc1ccc(F)cc1 (stereo not given)	-49	-2	17*	11	0	0
CC1CC(C)CN(c2ncc3c(n2)CC(c2ccccc2Cl)CC3=O)C1 (stereo not given)	-33	-2	2	13	.	.
COc1ccc(C2=NN(C(=O)CSc3ncccn3)C(c3ccc(C)cc3)C2)cc1 (stereo not given)	-10	2	8	-9	.	.
O=C(NCCc1ccc(F)cc1)C(=O)NCC1CCCN1S(=O)(=O)c1cccs1 (stereo not given)	-40	3	15*	-19	2	0
C=CCn1c(SCC(=O)Nc2ccc(F)cc2)nc2cc(C(=O)O)ccc2c1=O	43*	-1	2	3	.	.	MOR-DOR inv ag-2=-13;HTR5A inv confrm=-85
COCCCNC(=O)c1cc(C(=O)c2ccccc2Br)c[nH]1	71*	0	-26	2	.	.	MOR-DOR inv ag-2=-37;HTR5A inv confrm=-23
CC(=O)N1CCc2ccccc2C1CC(=O)O (stereo not given)	43*	-1	2	6	.	.	MOR-DOR inv ag-2=-13;HTR5A inv confrm=-14
CCOc1cc(/C=N/NC(=O)c2cccs2)cc([N+](=O)[O-])c1O	25*	-4	-9	22	.	.	MOR-DOR inv ag-2=55*;HTR5A inv confrm=-4
O=C(CNc1ccccc1Cl)N/N=C1\CCCc2ccccc21	-10	8	21*	-39	20*	36*
Cc1cccc(OS(=O)(=O)NC(=O)OCC2CCCN3CCCCC23)c1 (stereo not given)	-12	0	1	-1	.	.
CC(C)(C)c1ccc(S(=O)(=O)N2CCNC(=O)C2)cc1	-1	-2	0	9	.	.
O=[N+]([O-])c1ccc(S(=O)(=O)NN=C2CCCCC2)cc1	-55	-1	15*	7	2	4
Cc1ccc(S(=O)(=O)N2CCC(C(=O)NC3CC(C)(C)NC(C)(C)C3)CC2)cc1C	3	-4	8	12	.	.
O=C1Cc2cc(NS(=O)(=O)c3ccc([N+](=O)[O-])cc3)cc3c2N1CCC3	15	3	-5	-19	.	.
Cc1ccc2cc(NC(=O)c3cccc(F)c3)ccc2n1	-31	0	5	1	.	.
CC(OC(=O)Cn1[nH]c(=O)c2ccccc2c1=O)C(=O)Nc1ccccc1[N+](=O)[O-] (stereo not given)	16	-1	-1	8	.	.
CC1CC(C)CN(c2ncc3c(n2)CC(c2ccc(Cl)cc2)CC3=O)C1 (stereo not given)	32*	-1	-10	4	.	.	MOR-DOR inv ag-2=-13;HTR5A inv confrm=-9
Cc1cc(F)ccc1S(=O)(=O)N1CCCOC1CNC(=O)C(=O)NCCc1c[nH]c2ccccc12 (stereo not given)	-75	-1	16*	4	43*	4
CC(C)c1ccc(NC(=O)CC2Oc3ccccc3NC2=O)cc1 (stereo not given)	3	-1	-1	6	.	.
Cc1c(N2C(=O)/C(=C/c3ccc(N(C)C)cc3)N(C)C2=S)c(=O)n(-c2ccccc2)n1C	29*	-2	-7	8	.	.	MOR-DOR inv ag-2=i;HTR5A inv confrm=-12
Cn1cc(CN2CCC(n3nccc3NC(=O)CCCc3ccccc3)CC2)cn1	25	0	3	0	.	.
O=C(OCCC12CC3CC(CC(C3)C1)C2)c1ccc(NCc2cc(O)ccc2O)cc1	-58	3	15*	-14	6	6
SMILES	HTR5A inv ag	MOR-DOR ag-1	HTR5A ag	MOR-DOR inv ag-1	MOR-DOR ag-2	HTR5A ag confirm	others
COCCOC(=O)C1=C(C)OC(N)=C(C#N)C1c1ccc2c(c1)OCO2 (stereo not given)	33*	-2	-9	11	.	.	MOR-DOR inv ag-2=-26;HTR5A inv confrm=-14
O=C(COC(=O)c1nc(Cl)ccc1Cl)NCc1cccs1	-1	5	0	-33	.	.
COc1ccc(C(=O)COC(=O)CN2C(=O)C3C4C=CC(C5CC45)C3C2=O)cc1 (stereo not given)	-6	-1	1	6	.	.
Cc1sc(NC(=O)CS(=O)(=O)c2ccccc2)c(C#N)c1C	41*	-1	-16	5	.	.	MOR-DOR inv ag-2=-15;HTR5A inv confrm=-8
Cc1cccc(NC(=O)CNC(=O)c2cccs2)n1	31*	-1	-11	3	.	.	MOR-DOR inv ag-2=-454;HTR5A inv confrm=0
CC(C)OCCCNC(=O)c1cc(-c2cccnc2)nc2ccccc12	5	-2	-1	11	.	.
CCOC(=O)CCNC(=O)N1CCCC(Cc2ccccc2)(C(=O)OCC)C1 (stereo not given)	24*	-1	-8	4	.	.	MOR-DOR inv ag-2=0;HTR5A inv confrm=13
Cc1nn(-c2ccccc2)c(Cl)c1C(=O)NCC(C)C	10	-3	-5	16	.	.
COc1ccc(Cl)cc1C(=O)NNC(=O)CSc1nnc2ccccn12	27*	-2	-10	9	.	.	MOR-DOR inv ag-2=-37;HTR5A inv confrm=-2
O=C(/C=C/c1ccc(F)cc1)NC(=S)NNC(=O)[C@H]1C[C@@H]1c1ccccc1	48*	-4	-12	20	.	.	MOR-DOR inv ag-2=-40;HTR5A inv confrm=-56
O=c1[nH]n2c(=O)c3c([nH]c2c1N=Nc1cccc(Cl)c1)CCCC3	42*	-5	-4	27	.	.	MOR-DOR inv ag-2=i;HTR5A inv confrm=-1
Cc1ccc(Cn2nnc3c(=O)[nH]c(C4CCN(S(=O)(=O)c5ccc(C)cc5)CC4)nc32)cc1	-9	0	1	-2	.	.
Cc1noc(/C=C/c2ccco2)c1S(=O)(=O)N1CCC(C(=O)NCc2ccco2)CC1	27*	-3	-10	13	.	.	MOR-DOR inv ag-2=-9;HTR5A inv confrm=-8
CCCCN(CC)C(=O)c1cc2c(=O)[nH]c3ccc(C)cc3c2s1	-4	2	1	-11	.	.
CN(C)S(=O)(=O)c1cccc(NC(=O)Cn2cc(C(F)(F)F)cc(Cl)c2=O)c1	-5	-1	2	4	.	.
CC(=O)N1CCc2cc(S(=O)(=O)CCC(=O)NCCc3ccccc3)ccc21	2	-1	-2	7	.	.
Cc1ccc(OCCn2c(C)c(/C=N/n3cnnc3)c3ccccc32)cc1	-31	0	21*	-1	10	-1
O=C(OCC(=O)N1CCCCC1)c1c[nH]c2ccccc12	2	-4	-1	16	.	.
O=[N+]([O-])c1cccc(/C=N/Nc2nc(NCc3ccccc3)nc(N3CCOCC3)n2)c1O	88*	-3	-32	15	.	.	MOR-DOR inv ag-2=0;HTR5A inv confrm=12
COc1ccc(NC(=O)C(c2cc3c(cc2[N+](=O)[O-])OCO3)N(C)c2ccccc2)cc1 (stereo not given)	-13	-1	0	6	.	.

Bioassay records: PubChem BioAssay, The Scripps Research Institute Molecular Screening Center
